From publication PMC12864922, “TDP-43 directly inhibits mRNA accumulation in neurites through modulation of mRNA stability”
Over roughly 9,900 sequences, “r (bound/input frequency ratio)” has its median near 0.7; the highest 2% begin near 6.5. Only a selection was taken, and the highest values are over-represented in it overall.

B1: ENSMUSG00000090935.743|Synj2bp (ssRNA)
RNA: GGGAGUUCUACAGUCCGACGAUCGCUUCGAUAUCCGCAUGCUAAAUACUCCUGGGUAAAAUUUGUAUUAGAAUGGAAAAAAAAAUGAGGGUCAGAAAGGUGAGCUAACUUCAAGUUAGAUACUCCCCUCUAUUUUGGUCUCAAAUUUGUUUUAGUGUGUCCACAACAUGAAAACAUACAAAAACUAUAUUUUAAAAAUCAGUUUACUUUCAUCUUUUCUCUUUAGGCUUUCAAUAAAGACCAGAAGGACUGAUAGACAGCUAGAGAGGAUCGUGUAGGCAUCCAGAUUAGAAUGGAAGAAUCCCUCUUGCGGUCGCACUAGUGUGGAAUUCUCGGGUGUCAAGG
B2: ENSMUSG00000022095.31|Fam160b2|161:165 (ssRNA)
RNA: GGGAGUUCUACAGUCCGACGAUCGCUUCGAUAUCCGCAUGCUACUCUGUCCUCCAUGCCGGGGACUUCAGCUGCAGGACACCUCACCUGUUGACCCCACGAGCUGAGGUUUCAAGGAGGUGCUGGCUCCUAAGGCAGUGGUAUUCUUGGAGCCUUUUAGAGGAGCUAGAGGAUGGCCAGUGAGCGCCUAGAUGCUGCCCUGCAACACAUGCGUGACUAUCUCUGCUAUAUUGUGACCAGGGCCACAACAUGAGACAACUCCAGGGGCCAGGGAGAUGAACUGCUGUCUUUGAGGCUGGCUAAACUCUUGCGGUCGCACUAGUGUGGAAUUCUCGGGUGUCAAGG
B3: ENSMUSG00000042529.39|Kcnj12 (ssRNA)
RNA: GGGAGUUCUACAGUCCGACGAUCGCUUCGAUAUCCGCAUGCUAGUUUUUUCGCAGUAGCUUGGGAAAGUUGGCGGGAGCGUGGAUGGCCAAAAUGACUGGCUCACGGCCUCGGAGGCUGAUGUAUACCCAUGGGCAAGGAGGUGACUUCUUGGGGUAGGGUUGCUCAGGAGUUAGGGACUCUGCUGGAGGCCUUAGGUGCAGGUCCCAGCCCCGGUGGGAGGAGGCUGUGUAUGUACACUUCAUUGGUUUUUAACUUGGGCAAGACUGUUUACAAACAAAAACAAACAAACAAACAAUCAAAACUCUUGCGGUCGCACUAGUGUGGAAUUCUCGGGUGUCAAGG
B4: ENSMUSG00000061578.1490|Ksr2 (ssRNA)
RNA: GGGAGUUCUACAGUCCGACGAUCGCUUCGAUAUCCGCAUGCUAGGUAGAAGGGUGAGUGGGUGGAUGAAUGGAUGGAUAGGUUGGUAGGUUAAUGUAUUCGUGGAUGGGUGAAUGGAUGGAUGGAUAGAUAGAUGGGAAGGUGGAUGGACAGAUGGAUGGAUGGAUAGAUAGAUGGACAGGUGGUUGGUGGAUAAAUGAGUGAAUGAUUAUGUUGAUAGAUAUGUGGGUAGGCUGAAUGGGUGAAUGGAUAGAUCGAUGACUGGAUGGAGGGUGGGUGACUGUAUAGGCAGGUGGGUAGGUAGCUCUUGCGGUCGCACUAGUGUGGAAUUCUCGGGUGUCAAGG
B5: ENSMUSG00000061578.1489|Ksr2 (ssRNA)
RNA: GGGAGUUCUACAGUCCGACGAUCGCUUCGAUAUCCGCAUGCUAUAUGUGGGUAGAAGGGUGAGUGGGUGGAUGAAUGGAUGGAUAGGUUGGUAGGUUAAUGUAUUCGUGGAUGGGUGAAUGGAUGGAUGGAUAGAUAGAUGGGAAGGUGGAUGGACAGAUGGAUGGAUGGAUAGAUAGAUGGACAGGUGGUUGGUGGAUAAAUGAGUGAAUGAUUAUGUUGAUAGAUAUGUGGGUAGGCUGAAUGGGUGAAUGGAUAGAUCGAUGACUGGAUGGAGGGUGGGUGACUGUAUAGGCAGGUGGGUCUCUUGCGGUCGCACUAGUGUGGAAUUCUCGGGUGUCAAGG
B6: ENSMUSG00000061578.1493|Ksr2 (ssRNA)
RNA: GGGAGUUCUACAGUCCGACGAUCGCUUCGAUAUCCGCAUGCUAUGGAUGAAUGGAUGGAUAGGUUGGUAGGUUAAUGUAUUCGUGGAUGGGUGAAUGGAUGGAUGGAUAGAUAGAUGGGAAGGUGGAUGGACAGAUGGAUGGAUGGAUAGAUAGAUGGACAGGUGGUUGGUGGAUAAAUGAGUGAAUGAUUAUGUUGAUAGAUAUGUGGGUAGGCUGAAUGGGUGAAUGGAUAGAUCGAUGACUGGAUGGAGGGUGGGUGACUGUAUAGGCAGGUGGGUAGGUAGCUGGAUGGGUGGGCGUAUCUCUUGCGGUCGCACUAGUGUGGAAUUCUCGGGUGUCAAGG
B7: ENSMUSG00000061578.1488|Ksr2 (ssRNA)
RNA: GGGAGUUCUACAGUCCGACGAUCGCUUCGAUAUCCGCAUGCUAAAUGAAUAUGUGGGUAGAAGGGUGAGUGGGUGGAUGAAUGGAUGGAUAGGUUGGUAGGUUAAUGUAUUCGUGGAUGGGUGAAUGGAUGGAUGGAUAGAUAGAUGGGAAGGUGGAUGGACAGAUGGAUGGAUGGAUAGAUAGAUGGACAGGUGGUUGGUGGAUAAAUGAGUGAAUGAUUAUGUUGAUAGAUAUGUGGGUAGGCUGAAUGGGUGAAUGGAUAGAUCGAUGACUGGAUGGAGGGUGGGUGACUGUAUAGGCAGCUCUUGCGGUCGCACUAGUGUGGAAUUCUCGGGUGUCAAGG
B8: ENSMUSG00000061578.1492|Ksr2 (ssRNA)
RNA: GGGAGUUCUACAGUCCGACGAUCGCUUCGAUAUCCGCAUGCUAAGUGGGUGGAUGAAUGGAUGGAUAGGUUGGUAGGUUAAUGUAUUCGUGGAUGGGUGAAUGGAUGGAUGGAUAGAUAGAUGGGAAGGUGGAUGGACAGAUGGAUGGAUGGAUAGAUAGAUGGACAGGUGGUUGGUGGAUAAAUGAGUGAAUGAUUAUGUUGAUAGAUAUGUGGGUAGGCUGAAUGGGUGAAUGGAUAGAUCGAUGACUGGAUGGAGGGUGGGUGACUGUAUAGGCAGGUGGGUAGGUAGCUGGAUGGGUGGCUCUUGCGGUCGCACUAGUGUGGAAUUCUCGGGUGUCAAGG
B9: ENSMUSG00000061578.1494|Ksr2 (ssRNA)
RNA: GGGAGUUCUACAGUCCGACGAUCGCUUCGAUAUCCGCAUGCUAAAUGGAUGGAUAGGUUGGUAGGUUAAUGUAUUCGUGGAUGGGUGAAUGGAUGGAUGGAUAGAUAGAUGGGAAGGUGGAUGGACAGAUGGAUGGAUGGAUAGAUAGAUGGACAGGUGGUUGGUGGAUAAAUGAGUGAAUGAUUAUGUUGAUAGAUAUGUGGGUAGGCUGAAUGGGUGAAUGGAUAGAUCGAUGACUGGAUGGAGGGUGGGUGACUGUAUAGGCAGGUGGGUAGGUAGCUGGAUGGGUGGGCGUAUAGAAAGCUCUUGCGGUCGCACUAGUGUGGAAUUCUCGGGUGUCAAGG

Target: TDP-43 (Homo sapiens, UniProt Q13148 1-414)
Sequence (Q13148 whole entry): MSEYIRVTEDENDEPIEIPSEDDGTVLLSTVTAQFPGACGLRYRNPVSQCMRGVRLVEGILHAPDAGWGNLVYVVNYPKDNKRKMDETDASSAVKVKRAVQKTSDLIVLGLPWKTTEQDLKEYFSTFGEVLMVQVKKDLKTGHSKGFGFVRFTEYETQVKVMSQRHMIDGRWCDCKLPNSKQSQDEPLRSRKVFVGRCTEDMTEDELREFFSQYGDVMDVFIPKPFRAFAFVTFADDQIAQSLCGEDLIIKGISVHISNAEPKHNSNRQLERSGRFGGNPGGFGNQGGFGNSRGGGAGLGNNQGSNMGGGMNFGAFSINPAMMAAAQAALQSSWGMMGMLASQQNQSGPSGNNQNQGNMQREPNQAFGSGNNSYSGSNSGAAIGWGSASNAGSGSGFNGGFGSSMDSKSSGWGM
Experiment: RNA Bind-n-Seq with designed 260-mer pool; 25 mM Tris-HCl, 150 mM KCl, 3 mM MgCl2, BSA (printed 500 mg/mL), 20 units/mL SUPERase IN; pH not stated; 500 nM RNA pool, 1 h, 4 C; TDP-43 5, 50, 500 nM; high values mean tight binding
Conditions: protein: recombinant; tags: SBP (GST cleaved off with PreScission; pGEX-GST-SBP)
Summary of the method: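 The incubation lasted 1 h at 4 °C and used 500 nM of an in vitro-transcribed 260-nt 3′ UTR oligo pool with recombinant SBP-tagged TDP-43 at 5, 50 or 500 nM immobilized on streptavidin beads. It took place in 25 mM Tris-HCl, 150 mM KCl, 3 mM MgCl2, BSA and SUPERase IN. Bound RNA was washed, eluted with biotin, converted to cDNA, PCR-amplified and sequenced to give R, each oligo's normalized abundance in the bound sample divided by that in input. Two independent protein batches provided the duplicates.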

Going from B1 to B2, the binding signal rises from 0.123 R (bound/input frequency ratio) to 0.326 R (bound/input frequency ratio).

Compared with B3, B4 is higher in binding signal: 1.88 R (bound/input frequency ratio) for the first, 11.2 R (bound/input frequency ratio) for the second.

First: B5
Second: B6
The binding signal of the first is higher: 5.83 R (bound/input frequency ratio) for the first, 4.33 R (bound/input frequency ratio) for the second.

Going from B7 to B8, the binding signal rises from 5.5 R (bound/input frequency ratio) to 7.07 R (bound/input frequency ratio).

With B9 the binding signal was 5.89 R (bound/input frequency ratio).
